Results reported in PubChem BioAssay AID1159580 (chemical genetic matrix, 2015).
Hit rate of the full screen: of about 5,500 compounds, about 2,000 (36%) were called active. Inconclusive results (about 18%) are left out. This is one part of the list. Unmarked numbers belong to inactive results. No stated cut-off is given here; in the data, active means normalized growth mostly below about 0.91 (no sharp cut-off); inconclusive means no clear call, values can overlap the other calls; inactive means mostly above about 0.92.

Assay: chemical genetic growth profiling, strain panel (AID 1159580);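 further: tested at 20 µM; growth read once vehicle control cultures reached saturation at 30 °C; 1 = growth at the plate median or of vehicle wells; lower values mean less growth of the strain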
Conditions: S. cerevisiae deletion strains, growth OD

## C[C@H]1[C@H](C)CC[C@]2(C(=O)O)CC[C@]3(C)C(=CCC4[C@@]5(C)C[C@@H](O)[C@H](O)[C@@](C)(CO)C5CC[C@]43C)[C@H]12 (stereo not given in full)
Locus YAL021C, strain ccr4, hits give low values
  normalized growth: 0.993
Locus YAL026C, strain drs2, hits give low values
  normalized growth: 1.04
Locus YAL030W, strain snc1, hits give low values
  normalized growth: 1.02
Locus YBL061C, strain skt5, hits give low values
  normalized growth: 1.01
Locus YBR009C, strain hhf1, hits give low values
  normalized growth: 1.01
Locus YBR023C, strain chs3, hits give low values
  normalized growth: 0.995
Locus YBR171W, strain sec66, hits give low values
  normalized growth: 1.04
Locus YBR231C, strain swc5, hits give low values
  normalized growth: 1.03
Locus YBR279W, strain paf1, hits give low values
  normalized growth: 1.01
Locus YCL011C, strain gbp2, hits give low values
  normalized growth: 1.02
Locus YCL016C, strain dcc1, hits give low values
  normalized growth: 1.01
Locus YCL061C, strain MRC1, hits give low values
  normalized growth: 1.02
Locus YCL069W, strain vba3, hits give low values
  normalized growth: 1.03
Locus YCR088W, strain abp1, hits give low values
  normalized growth: 1.03
Locus YDL005C, strain med2, hits give low values
  normalized growth: 1.03
Locus YDL040C, strain nat1, hits give low values
  normalized growth: 1.02
Locus YDR001C, strain nth1, hits give low values
  normalized growth: 1.03
Locus YDR069C, strain doa4, hits give low values
  normalized growth: 1.02
Locus YDR137W, strain rgp1, hits give low values
  normalized growth: 0.982
Locus YDR159W, strain sac3, hits give low values
  normalized growth: 0.983
Locus YDR195W, strain ref2
  normalized growth: 0.945
Locus YDR297W, strain sur2, hits give low values
  normalized growth: 1.02
Locus YDR334W, strain swr1, hits give low values
  normalized growth: 1.04
Locus YDR335W, strain msn5, hits give low values
  normalized growth: 1.02
Locus YDR392W, strain spt3, hits give low values
  normalized growth: 0.931
Locus YEL003W, strain gim4, hits give low values
  normalized growth: 1.02
Locus YEL037C, strain rad23, hits give low values
  normalized growth: 1.03
Locus YEL061C, strain CIN8 (second series), hits give low values
  normalized growth: 1.03
Locus YER015W, strain faa2, hits give low values
  normalized growth: 1.02
Locus YER016W, strain bim1, hits give low values
  normalized growth: 1.02
Locus YER111C, strain swi4, hits give low values
  normalized growth: 1.03
Locus YER155C, strain BEM2 (second series), hits give low values
  normalized growth: 1
Locus YFR010W, strain ubp6, hits give low values
  normalized growth: 1.04
Locus YGL167C, strain pmr1, hits give low values
  normalized growth: 1.03
Locus YGL173C, strain kem1, hits give low values
  normalized growth: 1.03
Locus YGL227W, strain vid30, hits give low values
  normalized growth: 1.04
Locus YGL240W, strain doc1, hits give low values
  normalized growth: 0.988
Locus YGL253W, strain hxk2, hits give low values
  normalized growth: 1.03
Locus YHR013C, strain ard1, hits give low values
  normalized growth: 1.03
Locus YHR027C, strain rpn1, hits give low values
  normalized growth: 1.02
Locus YHR030C, strain SLT2, hits give low values
  normalized growth: 0.949
Locus YHR079C, strain IRE1, hits give low values
  normalized growth: 0.937
Locus YHR142W, strain chs7, hits give low values
  normalized growth: 0.996
Locus YJL092W, strain hpr5, hits give low values
  normalized growth: 1.04
Locus YJL095W, strain BCK1 (second series), hits give low values
  normalized growth: 1.02
Locus YJL095W, strain BCK1, hits give low values
  normalized growth: 0.911
Locus YJL115W, strain asf1, hits give low values
  normalized growth: 1.02
Locus YJL129C, strain trk1, hits give low values
  normalized growth: 1
Locus YJL154C, strain vps35, hits give low values
  normalized growth: 1.03
Locus YJL164C, strain tpk1, hits give low values
  normalized growth: 0.993
Locus YJL166W, strain qcr8, hits give low values
  normalized growth: 0.996
Locus YJL187C, strain SWE1, hits give low values
  normalized growth: 1.02
Locus YJR066W, strain TOR1, hits give low values
  normalized growth: 0.939
Locus YKL160W, strain elf1, hits give low values
  normalized growth: 0.975
Locus YKR026C, strain gcn3, hits give low values
  normalized growth: 1.03
Locus YKR091W, strain srl3, hits give low values
  normalized growth: 1.02
Locus YLL001W, strain dnm1, hits give low values
  normalized growth: 1
Locus YLL026W, hits give low values
  normalized growth: 1.01
Locus YLL041C, strain sdh2, hits give low values
  normalized growth: 1.02
Locus YLR027C, strain aat2, hits give low values
  normalized growth: 1.01
Locus YLR113W, strain HOG1, hits give low values
  normalized growth: 0.721 (active)
Locus YLR221C, strain rsa3, hits give low values
  normalized growth: 0.982
Locus YLR258W, strain gsy2, hits give low values
  normalized growth: 1.01
Locus YLR262C, strain YPT6 (second series), hits give low values
  normalized growth: 0.975
Locus YLR320W, strain mms22, hits give low values
  normalized growth: 1.02
Locus YLR342W, strain FKS1, hits give low values
  normalized growth: 1.04
Locus YLR357W, strain rsc2, hits give low values
  normalized growth: 1.05
Locus YLR370C, strain arc18, hits give low values
  normalized growth: 1.03
Locus YLR384C, strain iki3, hits give low values
  normalized growth: 1.03
Locus YML120C, strain ndi1, hits give low values
  normalized growth: 0.978
Locus YMR058W, strain fet3, hits give low values
  normalized growth: 1.03
Locus YMR125W, strain sto1, hits give low values
  normalized growth: 1.05
Locus YMR129W, hits give low values
  normalized growth: 1.04
Locus YMR205C, strain PFK2, hits give low values
  normalized growth: 1.01
Locus YMR231W, strain pep5, hits give low values
  normalized growth: 1.03
Locus YNL071W, strain lat1, hits give low values
  normalized growth: 1.02
Locus YNL183C, strain NPR1, hits give low values
  normalized growth: 0.894
Locus YNL209W, strain ssb2, hits give low values
  normalized growth: 1.03
Locus YNL248C, strain rpa49, hits give low values
  normalized growth: 1.03
Locus YNL322C, strain KRE1 (second series), hits give low values
  normalized growth: 1.03
Locus YNR049C, strain mso1, hits give low values
  normalized growth: 1.03
Locus YOR001W, strain rrp6, hits give low values
  normalized growth: 0.973
Locus YOR070C, strain gyp1, hits give low values
  normalized growth: 1.01
Locus YOR080W, strain dia2, hits give low values
  normalized growth: 1.03
Locus YOR083W, strain WHI5, hits give low values
  normalized growth: 0.984
Locus YOR106W, strain vam3, hits give low values
  normalized growth: 0.981
Locus YOR231W, strain MKK1, hits give low values
  normalized growth: 0.973
Locus YOR265W, strain rbl2, hits give low values
  normalized growth: 1.02
Locus YOR270C, strain vph1, hits give low values
  normalized growth: 1.03
Locus YOR290C, strain snf2, hits give low values
  normalized growth: 0.968
Locus YPL051W, strain arl3, hits give low values
  normalized growth: 0.974
Locus YPL078C, strain atp4, hits give low values
  normalized growth: 1
Locus YPL106C, strain sse1, hits give low values
  normalized growth: 1.01
Locus YPL240C, strain hsp82, hits give low values
  normalized growth: 1.03
Locus YPL256C, strain CLN2, hits give low values
  normalized growth: 0.963
